# According to the supplement of paper PMC11417369:
# ± gives the standard deviation of the averaged measurements. The full ranking holds about 25,000 sequences; the median of “ln(normalized median fluorescence intensity)” is about 8.6, and the highest 2% start at about 10. Many of the other results were omitted from the sample, so the highest values are more common in it than they were.
# System: PfAP2-EXP AP2 domain (GST-tagged)
# Assay: gcPBM binding intensity (ln(normalized median fluorescence intensity)); higher = stronger DNA binding
# How it was run: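 The highest Masliner-normalised natural-log median intensity across replicate spots of either probe orientation is reported as binding intensity. GST-tagged P. falciparum DNA-binding domains expressed in E. coli were applied for 1 h to an Agilent 4 × 180k array of primer-extended double-stranded 36-bp intergenic genomic probes plus negative controls, and bound protein was detected with Alexa488 anti-GST antibody and scanned at 488 nm.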
row,Sequence,gcPBM binding intensity (ln)
1,ACTTTACAATATATATGTACATATTAATAAACATAT [XGTACX_site3689],8.74 ± 0.42
2,TCTTTTTCTTCTTATGTGCACATCAATTATGCTTCT,9.33 ± 0.35
3,AACCACATACATATAACACACATATACAATATATAT [CACACA_site8607],8.55 ± 0.45
4,ATATATATATATATGTGTACATATATTAAGATATAT [XGTACX_site1065],10 ± 0.3
5,GTATAATATTCATATTCACACATTAAAATATATTTA [CACACA_site4879],8.49 ± 0.49
6,AAATATACATACATATGTACATATATATATATATAT [XGTACX_site8202],10.1 ± 0.45
7,TAAAAAGGAAAACACACACACACATATATATATATA [CACACA_site3588],10.2 ± 0.16
8,ATATATTATTATACATGTACATATATAGATATATAT [XGTACX_site4358],8.53 ± 0.35
9,AAAAAAAAAAAAAAAGCACACATATAAATATGAATA [CACACA_site8391],8.41 ± 0.24
10,CTGAAGAAACTACAACGTACAAAATATGTATATATT [XGTACX_site3779],8.55 ± 0.4
11,TATTACACATATTATACACACATATATTATATATAT [CACACA_site4951],8.69 ± 0.25
12,TAAACAGACATATAAACACACATATAAACAGACATA [CACACA_site7214],8.69 ± 0.56
13,TATAATAAAATATTTTGTACGTATATTTTAATATTT [XGTACX_site2582],8.32 ± 0.45
14,TGAATTTACAAAATCATGCACTTAATTACAGAATAA,8.38 ± 0.26
15,TATGTGCCAAAACACACACACATATATATATATATA [CACACA_site469],10.2 ± 0.11
16,ATAATAAAAAAAATTAGTACATATATAAATATAAAT [XGTACX_site1937],8.3 ± 0.33
17,TATATATATATATATTGTACATTTTTTTTTTTTTTT [XGTACX_site7891],10.1 ± 0.23
18,GTCATATATAATTGTTGTACATTTTTATAATTATGT [XGTACX_site8091],8.86 ± 0.36
19,AAAAAAAAAAAAAAAAGGGGGGGAGGGATTGAAAAA [CACACA_negctrl_site193],10.22 ± 0.042
20,ATATATATATAATGTAGTACTATTTAATAATAAGCC [XGTACX_site1263],9.775 ± 0.078
21,AATATATATATATGTGCACACATATATAATATGTAT [CACACA_site716],8.53 ± 0.28
22,AAAAAAAAAAAAAAATGTACATAAAAATGATATAAT [XGTACX_site4096],8.7 ± 0.55

row,Sequence,gcPBM binding intensity (ln)
1,AAAAAAAAAAGAAAAAGTACATACATACATATATAT [XGTACX_site6405],8.46 ± 0.36
2,AAAAAAAATTAAAATAAAATATAAATATAAAATATA [GTGCAC_negctrl_site714],8.23 ± 0.24
3,GGTTGTATAAGTTTTTGTACATATATATATATATAT [XGTACX_site7487],10.2 ± 0.49
4,GAATATTAAACAAACACACACACATATATTTATATA [CACACA_site7563],8.63 ± 0.42
5,TACTTATTGTGATACTTATATTATTTTATGATTAAA [XGTACX_negctrl_site353],8.36 ± 0.39
6,GGGTTAATATTTACTACACACACTTAAAATATGTAT [CACACA_site47],8.59 ± 0.47
7,ATATATTTTAATTGTTGTACATATTAAATAAATAGG [XGTACX_site2311],8.47 ± 0.49
8,TGATAATTTCATTTTGCATGTGACAATACAAGATGT [TGCATGCA_site203],8.59 ± 0.18
9,TGTATGAAATATATTACACACATATAAAATCTATAT [CACACA_site6514],8.35 ± 0.57
10,TTTATGAAACAGTGCACACATAAAAATAAATACATA [CACACA_site5631],9.175 ± 0.035
11,ATATATATATATAAAGGTACACATTTATTAAATATA [XGTACX_site7102],10.1 ± 0.12
12,AAAAATAAAATAAAGAAGGAAAATAAAAAAATAAGG [CACACA_negctrl_site1811],8.79 ± 0.44
13,TTATTCTAAAAATATACACACAACAACAAACAAACA [CACACA_site1543],9.04 ± 0.39
14,ATAATGTTTTATAATACACACATTATATATATAAAT [CACACA_site6101],8.4 ± 0.37
15,ATTTGTTACGGACATGCATGCGAATCAGGGTATATA [TGCATGCA_site154],10.1 ± 0.28
16,GTTATTAAATAATTCACACACATATATATATATATA [CACACA_site2260],10.3 ± 0.45
17,GTAAATACACATATGTGTACATATATATATATATAT [XGTACX_site3696],10.2 ± 0.35
18,TATAATCATATATACACACACATATATATATATATA [CACACA_site2168],10.2 ± 0.43
19,ATATATATATATATATGTACATATTTTATTTAATTT [XGTACX_site1807],10.2 ± 0.28
20,GATCACTGAATAAAGGCACACATCTGACTAATTTTT [CACACA_site66],8.36 ± 0.39
21,ATATGTTATATAAATATATATATATATATATATATA [TGCATGCA_negctrl_site594],10.1 ± 0.33
22,ATATATATATATATAACACACGTGTATTTATCTGTA [CACACA_site5922],9.99 ± 0.34

row,Sequence,gcPBM binding intensity (ln)
1,TAATAATTAATTAATATAATATTTTTTCATAATTAT [XGTACX_negctrl_site602],8.22 ± 0.4
2,AACATATACACGAACACACACACATATAAATAAATA [CACACA_site6380],8.74 ± 0.56
3,TATCATATAAAACATGCACACATATGTACTCTTATA [CACACA_site9249],8.77 ± 0.31
4,AATTATTTACCCTATACACACAAAACACGCTAAAAA [CACACA_site1211],8.79 ± 0.43
5,ACCATACATACATACACACACACACGCATATTTATA [CACACA_site7386],9.05 ± 0.6
6,AAAAAAAAAAAATATATATATATATATATATATATA [CACACA_negctrl_site1606],10.3 ± 0.21
7,CCAAATTTATAAAGAACACACACATATATATATATA [CACACA_site7900],9.99 ± 0.4
8,TATAAATAAAAACACACACACACATATATATATATA [CACACA_site2268],9.99 ± 0.39
9,AACTATAATTAAAGGATGCACTTGAAGGCATTTCAA [GTGCAC_site9689],8.34 ± 0.35
10,TCAAAGCACCCATACACACACATATATATATATATA [CACACA_site4317],10.3 ± 0.19
11,AAAAATATATAAGAGAGTACATAAAATAAATTAATT [XGTACX_site1534],8.61 ± 0.41
12,TTTTTTTTTTTGAGGAGGACACAAAAATATGCTACC [XGTACX_site756],8.53 ± 0.26
13,TATATATATATATTATGTACTCATTTATTATCTTTT [XGTACX_site8051],9.97 ± 0.13
14,ATTTTGGAAATAATATGTACATATACATAATATATA [XGTACX_site4177],8.36 ± 0.29
15,TATTGCCCGAAACACACACACATATATATATATATA [CACACA_site2491],10.3 ± 0.2
16,ATAATATATATATATAGTACATATATATAATATTCT [XGTACX_site2445],8.2 ± 0.24
17,TAAAAAAATAAATATACACACATATATATATATATA [CACACA_site1089],10.2 ± 0.29
18,TTCAAATATAAATACACACACATAGCTACAAAATAA [CACACA_site4172],8.95 ± 0.42
19,CATGTTCATCAGAACGCACACATAATGGTTTACTTA [CACACA_site898],8.47 ± 0.3
20,ATAATAAAATAAATCACACATAATATAATGTAATAT [CACACA_site6144],8.44 ± 0.3
21,ATATAAAAAAAATTTAGTACATATATATATATATAT [XGTACX_site8635],10.2 ± 0.48
22,ATTTTTGAACGGTACAGTACAGAATTTAATTAACCC [XGTACX_site47],9.13 ± 0.54

row,Sequence,gcPBM binding intensity (ln)
1,CATATATAAATATATACACACATACATACATACATA [CACACA_site5988],8.73 ± 0.3
2,AATATTTTAAATATTGCATGCAATGAAAAATGTAAA [TGCATGCA_site139],10.2 ± 0.31
3,AACCATTGGGAAAGGGTGCACATATATATATATATA,10.8 ± 0.35
4,TAAAATTTACAACACTGTACTTGAATTTATCTTTAA [XGTACX_site241],8.25 ± 0.37
5,TATAAGAATAAAAAGGGTACATAAAATAATAATATA [XGTACX_site2355],8.82 ± 0.38
6,CACATAAAATAAGGTGCATGCAAACGAGAAAATAAA [TGCATGCA_site75],10.5 ± 0.11
7,AACACACACATATATATATATATATATATATATATA [GTGCAC_negctrl_site573],10 ± 0.47
8,TTTGAATAAAAACAAAAAATTAAATTAAATTAAATA [CACACA_negctrl_site312],8.15 ± 0.5
9,TTTTATGTTCTTAATGCACACTTATAAGTATCTTAT [CACACA_site4895],9.07 ± 0.21
10,TATTATAAATAAATAGAAAAAAAAATGATAAATGGA [CACACA_negctrl_site865],8.62 ± 0.42
11,CATTTCTATATAAGCACACACGTGGAATTTTTTTTT [CACACA_site5537],8.7 ± 0.26
12,ATAATATAAATATGCACACAAATTATTACCCAAAAA [CACACA_site2524],8.56 ± 0.2
13,GTAGTAATAAATCTAGTGCATTATATATAACAAAAA [GTGCAC_site9803],8.81 ± 0.3
14,AATAAATATAAATACACACCCATATAAATATAAATA [CACACA_site7264],8.64 ± 0.51
15,CACAAAAATAGACACACACACATATAAATAAATATA [CACACA_site6598],8.62 ± 0.47
16,CCCGTAAATTATGAGTGTACGTTATTTTTTAAAATG [XGTACX_site3946],8.81 ± 0.49
17,AGTTGGATACGAAGATGTACAATAATAATAATTAAG [XGTACX_site3561],8.9 ± 0.35
18,GCCAATAAAGATGTGGTGCATTATATATATATATAT,10.3 ± 0.23
19,ATAGATATACATATCACACATATATATATATATATA [CACACA_site4985],10.2 ± 0.23
20,ATAGCATATATTTTTTGTACATATGTTATATATATA [XGTACX_site2184],8.96 ± 0.071
21,TTAGATATAATATATACACACCAACGAACGAAGAAA [CACACA_site4763],9.12 ± 0.54
22,TTTTATTATTCTTCTCTCTTATATATATATATATAT [CACACA_negctrl_site646],10.2 ± 0.26
